Bioassay records as filed in PubChem BioAssay.
EBV LMP1 NFkB = EBV LMP1-driven NF-kappaB luciferase reporter inhibitors, primary screen, cell-based, luminescence, single point | LMP1-induced NF-kappaB luciferase reporter cells | inhibition, % at 12.5 µM | 0.69% of 350,000 active; in the data active = inhibition above about 41%; inconclusive = no clear call, values can overlap the other calls
NSD2 inh = NSD2 histone methyltransferase inhibitors, primary screen, biochemical, AlphaScreen, single concentration, set 2 | inhibition, % at 12.5 µM | NSD2 peptide methylation, 120 min | 0.54% of 310,000 active | Histone-lysine N-methyltransferase NSD2 (Homo sapiens), O96028; in the data active = inhibition above about 50%
Target sequence (O96028 whole entry, looked up): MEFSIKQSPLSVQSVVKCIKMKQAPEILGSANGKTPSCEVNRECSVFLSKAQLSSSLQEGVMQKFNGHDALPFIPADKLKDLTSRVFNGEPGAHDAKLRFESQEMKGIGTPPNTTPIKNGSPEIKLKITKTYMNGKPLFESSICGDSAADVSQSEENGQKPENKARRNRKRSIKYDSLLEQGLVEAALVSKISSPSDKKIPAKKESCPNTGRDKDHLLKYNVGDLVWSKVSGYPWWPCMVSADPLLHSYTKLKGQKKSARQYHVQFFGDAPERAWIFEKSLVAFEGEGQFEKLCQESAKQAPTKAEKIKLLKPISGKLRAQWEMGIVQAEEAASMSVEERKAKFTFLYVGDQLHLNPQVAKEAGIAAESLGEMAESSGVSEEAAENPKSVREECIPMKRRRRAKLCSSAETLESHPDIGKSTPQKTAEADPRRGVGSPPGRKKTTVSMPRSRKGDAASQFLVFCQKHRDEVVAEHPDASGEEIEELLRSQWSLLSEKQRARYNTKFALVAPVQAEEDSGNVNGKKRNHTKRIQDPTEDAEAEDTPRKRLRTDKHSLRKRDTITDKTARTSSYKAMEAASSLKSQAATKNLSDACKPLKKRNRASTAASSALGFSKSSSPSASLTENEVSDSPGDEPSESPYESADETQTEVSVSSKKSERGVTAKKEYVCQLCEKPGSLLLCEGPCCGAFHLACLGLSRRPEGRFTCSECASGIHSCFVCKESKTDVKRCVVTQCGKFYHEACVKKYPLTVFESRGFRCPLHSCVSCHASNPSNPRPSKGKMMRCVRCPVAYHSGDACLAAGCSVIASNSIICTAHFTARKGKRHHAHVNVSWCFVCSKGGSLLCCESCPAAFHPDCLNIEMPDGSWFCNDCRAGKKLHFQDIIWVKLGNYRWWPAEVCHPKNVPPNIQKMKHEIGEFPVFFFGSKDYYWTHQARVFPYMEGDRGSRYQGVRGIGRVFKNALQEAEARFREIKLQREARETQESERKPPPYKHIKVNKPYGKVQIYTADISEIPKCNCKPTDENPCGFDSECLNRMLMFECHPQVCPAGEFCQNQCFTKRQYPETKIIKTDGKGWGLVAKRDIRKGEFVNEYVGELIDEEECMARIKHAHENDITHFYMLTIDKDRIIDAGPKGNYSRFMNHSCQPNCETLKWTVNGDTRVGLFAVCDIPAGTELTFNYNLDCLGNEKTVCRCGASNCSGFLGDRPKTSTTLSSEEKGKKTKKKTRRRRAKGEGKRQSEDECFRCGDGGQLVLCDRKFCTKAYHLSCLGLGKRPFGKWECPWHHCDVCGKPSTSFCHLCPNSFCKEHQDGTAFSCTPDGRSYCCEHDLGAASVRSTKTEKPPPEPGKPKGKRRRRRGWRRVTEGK
N-glyco inh = increase of ERlucT glycosylation luciferase signal, primary screen, N-linked glycosylation inhibitor project, D54 ERlucT cells, luminescence, set 2. D54 ERlucT glycosylation luciferase reporter, 24 h; percent of 100 nM tunicamycin response. reporter increase, % at 12.5 µM. 0.23% of 360,000 active. AID 588692, 2011;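 active = mean luciferase reporter signal, scaled so untreated is 0 and the glycosylation-blocking control 100, at or above a set limit in every replicate; inconclusive = mean reaches the limit but not every replicate does; inactive = mean below the limit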;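 note: luciferase carries N-glycosylation sites so blocking glycosylation raises the light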
PAX8 inh HTS = inhibitors of PAX8-driven TPO luciferase reporter, primary screen, RMG-I cells, single concentration; SteadyGlo, 24 h; inhibition, % at 12.6 µM; 1.2% of 360,000 active;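 active = mean replicate inhibition at least 60% with every replicate also reaching 60%; inconclusive = only one of the two criteria is met; inactive = mean below 60% and not all replicates reaching 60%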;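 note: luciferase light reporting Pax8 driven TPO promoter activity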
HIV Env fusion = inhibitors of HIV-1 Env-driven cell-cell fusion, primary screen, HeLa-JRFL effector, CEM21 target cells, luciferase; inhibition, % at 12.3 µM; 1.1% of 360,000 active;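 active = mean replicate inhibition score of at least 50 and every replicate individually at or above 50; inconclusive = only one of the two criteria met; inactive = mean below 50 and not all replicates reaching 50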
Shn3 3UTR inh = reduction of Shn3 3'UTR firefly luciferase signal, primary screen, Schnurri-3 inhibitor project, cell-based, Clone20 osteoblasts, set 2 | 0.52% of 360,000 active | Clone20 osteoblast Shn3 3'UTR firefly luciferase, 24 h | inhibition, % at 12.5 µM;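 active = mean inhibition of at least 75% with every replicate also reaching 75%; inconclusive = mean inhibition at least 75% but some replicate below; inactive = mean inhibition below 75%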
Hits are given with their value; i = inactive; ? = inconclusive; nt = not tested or not shown. Compounds with a hit are over-represented: about 2.8% of the library has one in this group of screens.

SMILES	EBV LMP1 NFkB	NSD2 inh	N-glyco inh	PAX8 inh HTS	HIV Env fusion	Shn3 3UTR inh
COCCn1c(C)cc(C(=O)COC(=O)c2n[nH]c3ccccc23)c1C	55	i	i	i	i	i
CC(=O)n1cc(N(C(=O)CCl)c2ccc(C)cc2)c2ccccc21	i	i	i	104	i	nt
O=C(CCN1C(=O)/C(=C/c2cccs2)SC1=S)N1CCCCC1	i	i	50	69	i	i
CCN(C(=O)c1cc(OC)c(OC)c(OC)c1)C1CCCCC1	48	i	i	i	i	i
CO[C@H]1CN(C)C(=O)c2ccc(NC(=O)C3CC3)cc2OC[C@@H](C)N(Cc2cccc(F)c2)C[C@@H]1C	nt	nt	nt	i	i	nt
CCCCCC(=O)Nc1cc(S(=O)(=O)O)cc2cc(S(=O)(=O)O)cc(O)c12	i	105	i	i	i	i
Cc1ccc(CNC(=O)C(=O)NCCC2CCCCN2S(=O)(=O)c2ccc(C)cc2)cc1 (stereo not drawn)	i	i	i	i	nt	i
COc1ccccc1N1CCN(C2CCN(C(=O)c3ccc(F)cc3)CC2)CC1	i	i	i	i	i	i
Cc1sc2ncnc(N3CCC(C(=O)Nc4cc(S(C)(=O)=O)ccc4Cl)CC3)c2c1C	i	i	i	i	91.7	i
O=C1c2ccccc2C(=O)c2c1oc(C(F)(F)F)c2C(=O)c1ccccc1	67.6	i	i	nt	nt	91.1
Cc1ccc(C(O)(c2ccccc2)c2ccccc2C(C)N(C)C)c(C)c1 (stereo not drawn)	i	nt	i	nt	79.1	i
CCOC(=O)C1CCN(S(=O)(=O)c2c(Cl)ccc3nonc23)CC1	i	i	i	i	i	96.1
Cc1ccc(S(=O)(=O)N(C)C[C@@H]2Oc3ccc(NC(=O)Nc4ccc(C(F)(F)F)cc4)cc3CC(=O)N([C@@H](C)CO)C[C@H]2C)cc1	nt	nt	nt	i	i	nt
O=C1c2cccc3c([N+](=O)[O-])ccc(c23)C(=O)N1c1nccs1	49	i	i	nt	i	i
C=CCN1CCN(C(=O)CCc2ccccc2)CC1	87	i	i	i	i	i
OCC1OC(n2cnc3c(NCc4ccco4)ncnc32)C(O)C1O (stereo not drawn)	i	nt	?	104.3	69.8	?
CC(C)(C)C(=O)Nc1ccc(Sc2ccc([N+](=O)[O-])cc2)cc1	i	i	i	i	i	i
C[C@@H]1CN([C@@H](C)CO)C(=O)c2cccc(NC(=O)Nc3ccccc3)c2O[C@@H]1CN(C)C(=O)Nc1ccc2c(c1)OCO2	nt	nt	nt	i	i	nt
Cc1ccc2c(CSc3nnc4ccccn34)cc(=O)oc2c1C	i	i	i	65.9	nt	i
COc1ccc(/C=C/C(=O)c2cc(F)ccc2OC(=O)c2ccc(OC)c(OC)c2)cc1OC	i	i	i	i	i	i
CC(=O)Nc1ccc(NC(=O)CN(c2ccc(C34CC5CC(CC(C5)C3)C4)cc2)S(C)(=O)=O)cc1	i	i	i	nt	93	i
COc1ccccc1CN1CC[C@@H]2[C@H]1c1cc(-c3ccc(C(=O)N(C)C)cc3)ccc1N[C@@H]2CO	nt	nt	nt	i	nt	nt
C[C@@H]1CCCCO[C@@H](CN(C)Cc2ccc(C(F)(F)F)cc2)[C@@H](C)CN([C@H](C)CO)C(=O)c2cc(NC(=O)c3ccccc3)ccc2O1	nt	nt	nt	i	i	nt
Cc1ccc(S(=O)(=O)Nc2ccc3c(c2)C(=O)N([C@H](C)CO)C[C@@H](C)[C@H](CN(C)Cc2ccc(C(=O)O)cc2)OCCCC[C@@H](C)O3)cc1	nt	nt	nt	i	i	nt
O=C(c1ccccc1)[C@@H]1[C@@H](C(=O)c2ccc(F)cc2)[C@@]2(C(=O)Nc3ccccc32)[C@H]2c3ccccc3C=CN12	i	nt	i	i	71	i
SMILES	EBV LMP1 NFkB	NSD2 inh	N-glyco inh	PAX8 inh HTS	HIV Env fusion	Shn3 3UTR inh
COc1cccc(C#Cc2ccc([C@H]3[C@@H](CO)N4C(=O)CN(S(=O)(=O)c5ccccc5C)C[C@H]34)cc2)c1	nt	nt	nt	i	nt	nt
CC(=O)/C=C/c1ccccc1Oc1c(F)c(F)nc(F)c1F	i	i	60	i	i	i
CC1=C(CC(=O)O)c2cc(F)ccc2/C1=C/c1ccc(S(C)=O)cc1 (stereo not drawn)	i	nt	i	i	i	i
COc1ccccc1C#Cc1ccc([C@H]2[C@@H](CO)N3CCCCN(C(=O)C4CCC4)C[C@@H]23)cc1	nt	nt	nt	i	nt	nt
COc1ccc(N=C2S/C(=C\c3ccc(N4CCOCC4)o3)C(=O)N2CCc2c[nH]c3ccccc23)cc1	i	nt	i	nt	nt	95
COc1ccc(S(=O)(=O)Nc2ccc3c(c2)C(=O)N([C@H](C)CO)C[C@@H](C)[C@H](CN(C)C)OCCCC[C@H](C)O3)cc1	nt	nt	nt	i	?	nt
COC(=O)c1nn(-c2ccc(OC)cc2)c(=O)cc1Oc1ccccc1	i	i	i	nt	i	i
COc1cccc(-c2cn3nc4c(nc3n2)CCCC4)c1	i	i	i	nt	nt	i
O=C(Nc1cccc(NC(=O)c2ccc([N+](=O)[O-])o2)c1)c1ccco1	i	i	?	92	i	i
COc1ccc(CC(=O)OCC(=O)N2CCN(S(=O)(=O)c3ccc(C)cc3C)CC2)cc1	69	i	i	i	nt	i
COc1ccccc1-c1cc(NC=O)c2ncc(-c3ccc(F)cc3)n2c1	nt	nt	i	i	i	i
O=C(Cc1ccc([N+](=O)[O-])cc1)N1CCN=C1SCc1ccccc1	i	i	i	i	i	i
O=C1c2cccc3c([N+](=O)[O-])ccc(c23)C(=O)N1c1ccc(Cl)cn1	i	i	i	nt	i	i
CC1CN(S(=O)(=O)c2cc(C(=O)NCCC3=CCCCC3)ccc2Cl)CC(C)O1 (stereo not drawn)	i	i	i	i	68	i
